{"source": "PubChem BioAssay (EPA / NIEHS)", "note": "Records with an inconclusive call do not appear. Activity calls are given as the source filed them. How the source made its calls: active means hit-call score of the fitted dose curve at least 0.9, where 1 is the maximum; inconclusive means response in the unintended direction; inactive means score below 0.9."}
{"biological_target": "Estrogen receptor (Homo sapiens) + Estrogen receptor beta (Homo sapiens) (UniProt P03372+Q92731)", "sequence (P03372 whole entry, looked up)": "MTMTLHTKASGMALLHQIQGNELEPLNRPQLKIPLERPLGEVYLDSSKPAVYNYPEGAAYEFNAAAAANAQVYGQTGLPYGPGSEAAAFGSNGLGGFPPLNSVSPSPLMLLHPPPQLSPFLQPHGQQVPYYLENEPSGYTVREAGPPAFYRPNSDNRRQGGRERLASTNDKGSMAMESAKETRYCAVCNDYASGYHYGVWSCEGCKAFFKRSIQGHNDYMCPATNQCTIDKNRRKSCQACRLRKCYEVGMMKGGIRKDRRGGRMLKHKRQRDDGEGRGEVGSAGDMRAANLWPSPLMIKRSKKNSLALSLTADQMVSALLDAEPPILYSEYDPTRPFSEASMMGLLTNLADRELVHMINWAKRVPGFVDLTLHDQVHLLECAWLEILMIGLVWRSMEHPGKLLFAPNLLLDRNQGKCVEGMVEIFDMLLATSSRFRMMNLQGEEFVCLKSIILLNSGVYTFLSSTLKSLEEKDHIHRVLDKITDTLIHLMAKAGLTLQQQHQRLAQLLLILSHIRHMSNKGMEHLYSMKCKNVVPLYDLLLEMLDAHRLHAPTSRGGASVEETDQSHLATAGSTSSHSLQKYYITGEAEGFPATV", "sequence (Q92731 whole entry, looked up)": "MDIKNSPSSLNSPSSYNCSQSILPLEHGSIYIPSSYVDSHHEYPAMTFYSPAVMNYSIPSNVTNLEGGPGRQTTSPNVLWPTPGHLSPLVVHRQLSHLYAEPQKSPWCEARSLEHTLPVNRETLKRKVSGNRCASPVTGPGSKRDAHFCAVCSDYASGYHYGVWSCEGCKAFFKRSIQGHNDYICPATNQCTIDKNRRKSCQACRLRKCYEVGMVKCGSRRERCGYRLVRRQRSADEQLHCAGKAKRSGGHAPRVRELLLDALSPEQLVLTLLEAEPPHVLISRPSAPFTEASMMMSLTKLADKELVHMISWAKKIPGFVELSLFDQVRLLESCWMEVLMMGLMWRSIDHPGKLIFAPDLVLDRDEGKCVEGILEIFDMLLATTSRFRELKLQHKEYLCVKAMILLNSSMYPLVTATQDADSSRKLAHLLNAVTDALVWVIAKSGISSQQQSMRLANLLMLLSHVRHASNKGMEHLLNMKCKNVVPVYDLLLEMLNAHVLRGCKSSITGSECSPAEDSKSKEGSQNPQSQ", "assay": "OT_ER_ERaERb_1440: Odyssey Thera (OT) 24-hour HEK293T Protein-Complementation Assay for Estrogen Receptor-alpha/-beta Homodimer (AID 2283356);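 further: hits raise reporter fluorescence and both agonists and antagonists give an increase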", "method": "OT_ER_ERaERb_1440 is a cell-based assay that uses HEK293T, a human kidney cell line, with measurements taken at 24 hours after chemical dosing in a 384-well plate.OT_ER_ERaERb_1440 is one of one assay component(s) measured or calculated from the OT_ER_ERaERb_1440 assay. It is designed to make measurements of protein fragment complementation, a form of binding reporter, as detected with fluorescence intensity signals by Protein-fragment Complementation technology.Data from the assay component OT_ER_ERaERb_1440 was analyzed into 1 assay endpoint. This assay endpoint, OT_ER_ERaERb_1440, was analyzed in the positive analysis fitting direction relative to DMSO as the negative control and baseline of activity. Using a type of binding reporter, measures of receptor for gain-of-signal activity can be used to understand the binding at the pathway-level as they relate to the gene ESR1 and ESR2. Furthermore, this assay endpoint can be referred to as a primary readout, because the performed assay has only produced 1 assay endpoint. To generalize the intended target to other relatable targets, this assay endpoint is annotated to the nuclear receptor intended target family, where the subfamily is steroidal.\nProtein-fragment complementation assay, or PCA, is a method for the identification and quantification of protein-protein interactions. In the PCA, the proteins of interest (\"bait\" and \"prey\") are each covalently linked to fragments of a third protein (e.g. DHFR, which acts as a \"reporter\"). Interaction between the bait and the prey proteins brings the fragments of the reporter protein in close proximity to allow them to form a functional reporter protein whose activity can be measured. The OT ER alpha / ER beta assay is a heterodimer PCA of the ligand binding domain (LBD) of ER alpha (amino acids 310-547) and human ER beta (amino acids 263-489) stably expressed in HEK293T cells. […] Fluorescent signal in the basal state of the assay is very low and is primarily punctuate and cytoplasmic. Modulation of this assay is quantified as an increase in mean fluorescence intensity in the nucleus (for agonists) or in the nucleus and cytoplasm (antagonists) relative to vehicle controls, and can be quantified on a high content imaging device or a laser scanning cytometer. The latter instrument is favored for this assay because of the rapid mode of data acquisition, the ability to acquire data from the entire cell population in a well (as opposed to a fraction of the well on the high content devices) and the larger dynamic range typically achieved with this instrument. To assess sensitivity of the ER alpha/ER beta LBD assay to ligand, cells were treated with the ER agonist 17- beta-estradiol (E2) in 10-point concentration- response format for 24 hours and monitored response on a laser scanning plate cytometer (Acumen eX3; TTP Lab Tech)."}
{"smiles": "CC(C)(C)C(O)/C(=C\\c1ccc(Cl)cc1Cl)n1cncn1", "note": "(stereo not drawn)", "outcome": "inactive"}
{"smiles": "C#CCN1C(=O)COc2cc(F)c(N3C(=O)C4=C(CCCC4)C3=O)cc21", "outcome": "inactive"}
{"smiles": "C[C@H]1[C@H](c2ccc(Cl)cc2)SC(=O)N1C(=O)NC1CCCCC1", "outcome": "inactive"}
{"smiles": "O=C(NC(=O)c1c(F)cccc1F)Nc1ccc(OC(F)(F)C(F)OC(F)(F)F)c(Cl)c1", "note": "(stereo not drawn)", "outcome": "inactive"}
{"smiles": "CNC(=O)/C=C(\\C)OP(=O)(OC)OC", "outcome": "inactive"}
{"smiles": "OCCOc1ccccc1", "outcome": "inactive"}
{"smiles": "CCC(C)(C)C(=O)OC1=C(c2ccc(Cl)cc2Cl)C(=O)OC12CCCCC2", "outcome": "inactive"}
{"smiles": "CCC(C)Nc1c([N+](=O)[O-])cc(C(C)(C)C)cc1[N+](=O)[O-]", "note": "(stereo not drawn)", "AC50": "69.9 µM (active)"}
{"smiles": "COP(=O)(OC)OC=C(Cl)Cl", "outcome": "inactive"}
{"smiles": "CC1(C)C(C=C(Cl)Cl)C1C(=O)OC(C#N)c1ccc(F)c(Oc2ccccc2)c1", "note": "(stereo not drawn)", "outcome": "inactive"}
{"smiles": "O=C(Nc1ccccc1)Nc1cnns1", "outcome": "inactive"}
{"smiles": "CNC(=O)Oc1cccc(N=CN(C)C)c1", "outcome": "inactive"}
{"smiles": "COP(=S)(OC)Oc1ccc(SC)c(C)c1", "outcome": "inactive"}
{"smiles": "O=[N+]([O-])/N=C1\\NCCN1Cc1ccc(Cl)nc1", "outcome": "inactive"}
{"smiles": "Clc1ccccc1-c1nnc(-c2ccccc2Cl)nn1", "outcome": "inactive"}
{"smiles": "CCC(C)(NC(=O)c1cc(Cl)c(C)c(Cl)c1)C(=O)CCl", "note": "(stereo not drawn)", "outcome": "inactive"}
{"smiles": "CNC(=O)Oc1ccccc1OC(C)C", "outcome": "inactive"}
{"smiles": "O=[N+]([O-])c1c(Cl)c(Cl)c(Cl)c(Cl)c1Cl", "outcome": "inactive"}
{"smiles": "CCOC1Oc2ccc(OS(C)(=O)=O)cc2C1(C)C", "note": "(stereo not drawn)", "outcome": "inactive"}
{"smiles": "N#Cc1c(Cl)c(Cl)c(Cl)c(C#N)c1Cl", "outcome": "inactive"}
{"smiles": "COP(=S)(OC)Oc1ccc([N+](=O)[O-])cc1", "outcome": "inactive"}
{"smiles": "CCc1ccc(C(=O)NN(C(=O)c2cc(C)cc(C)c2)C(C)(C)C)cc1", "outcome": "inactive"}
{"smiles": "CCOCN(C(=O)CCl)c1c(C)cccc1CC", "outcome": "inactive"}
{"smiles": "CC1(c2ccc(Oc3ccccc3)cc2)OC(=O)N(Nc2ccccc2)C1=O", "note": "(stereo not drawn)", "outcome": "inactive"}
{"smiles": "COc1nn(CSP(=S)(OC)OC)c(=O)s1", "outcome": "inactive"}
{"smiles": "N#CN", "outcome": "inactive"}
{"smiles": "CNC(=O)CSP(=S)(OC)OC", "outcome": "inactive"}
{"smiles": "CC(C)OC(=O)Nc1cccc(Cl)c1", "outcome": "inactive"}
